Assay results reported in PubChem BioAssay AID504882 (Broad Institute, 2011).
About 290 (24%) of roughly 1,200 compounds were called active. Not shown: some 9% with an inconclusive outcome. How the calls were made is not given here. Only a sample is shown. A call without a number means that no potency is given here. Potency and affinity values are given separately.

Experiment: cytotoxicity in EBV lymphoblastoid cells, dose response, cytotoxicity control, cell-based, plate reader, cherry-picks, set 2 (AID 504882)
Settings: EBV lymphoblastoid cells (LCL) viability; series mostly up to 19.5 µM
With `O=C(N1CCOCC1)N1CCN(S(=O)(=O)c2ccc(Cl)cc2)C1` the outcome was “inactive”. For `Cc1cccc(/C=N/NC(=O)CNc2cccc3ccccc23)n1`, the outcome was “inactive”. With `O=C(O)c1ccc(C=NNC(=O)c2cccc3ccccc23)cc1` the outcome was “inactive”. With `COc1ccc(-c2[nH]ncc2/C=N\NS(=O)(=O)c2ccc(Cl)cc2)cc1` the outcome was “inactive”. For `CCN(c1ccccc1)S(=O)(=O)c1ccc(Cl)c(NC(=O)Nc2ccc(Cl)cc2C#N)c1`, the outcome was “inactive”. For `O=[N+]([O-])c1ccc(Cl)c(S(=O)(=O)NCC2CCCO2)c1` (centres undefined), the outcome was “inactive”. For `CCOc1ccc(OCc2cccc(C(=O)N3CCCCCC3)c2)cc1`, the outcome was “inactive”. For `COc1ccc(C(=O)NCCN2CCOCC2)cc1[N+](=O)[O-]`, the outcome was “inactive”. In the case of `COc1cccc(/C=C2\SC(=S)N(CCC(=O)NCCc3ccc(O)cc3)C2=O)c1`, the outcome is reported as “inactive”. For `COc1ccc(C(=O)NCCNc2nc3cc(C)c(C)cc3cc2C)cc1`, the outcome was “inactive”. In the case of `COc1ccc(C(=O)Nn2c(SCC(=O)c3ccc(Cl)cc3)nc3ccccc3c2=O)cc1`, the outcome is reported as “inactive”. For `COc1ccc(-c2cc3c(=O)n(CC(=O)NCCCN4CCN(Cc5ccccc5)CC4)ncn3n2)cc1`, the outcome was “inactive”. With `Cc1cccc(C)c1Nc1nc2ccccc2o1` the outcome was “inactive”. With `O=c1[nH]c(Nc2nc3ccccc3o2)nc2c1CCCC2` the outcome was “inactive”. With `COc1ccc(-n2c(C)c(C(C)=O)c3cc(OC(C)=O)ccc32)cc1` the outcome was “inactive”. In the case of `CC(=O)Nc1ccc(OCCCNC(=O)c2c(-c3ccccc3)noc2C)cc1`, the outcome is reported as “inactive”. For `COc1ccccc1NC(=O)Cn1nnc(-c2ccccc2NS(=O)(=O)c2ccccc2)n1`, the outcome was “inactive”. For `CCN(CC)Cc1cc(Nc2ccnc3cc(Cl)ccc23)ccc1O`, the outcome was “inactive”. For `O=C1CSC(=S)N1Cc1ccccc1`, the outcome was “inactive”. For `CC(=O)O[C@H]1CC[C@@]2(C)C(=CC[C@H]3[C@@H]4CC[C@H](C(C)=O)[C@@]4(C)CC[C@@H]32)C1`, the outcome was “inactive”. For `Cc1ccc(N=c2c([N+](=O)[O-])nn(-c3ccc4c(c3)OCCO4)n2O)cc1F`, the outcome was “inactive”. With `COCCNC(=O)C(=O)NCC1OCCN1C(=O)c1ccc(Cl)cc1` (centres undefined) the outcome was “inactive”. For `CCCn1c(C)cc(C(=O)COC(=O)c2ccc[nH]c2=O)c1C`, the outcome was “inactive”. With `COc1cc2oc(=O)cc(-c3ccc(-c4ccc(N(C)C)cc4)cc3)c2c(OC)c1OC` the outcome was “inactive”. For `Cc1nn(CCCC(=O)Nc2cccnc2Cl)c(C)c1[N+](=O)[O-]`, the outcome was “inactive”. For `Cc1sc2nc(SCC(=O)OC(C)C)n(C)c(=O)c2c1C`, the outcome was “inactive”. In the case of `COCCn1c(C)cc(C(=O)COC(=O)c2n[nH]c3ccccc23)c1C`, the outcome is reported as “inactive”. For `Cc1nn(C(C)(C)C)c(C)c1/C=N/OC(=O)Nc1ccc(Cl)c(Cl)c1`, the outcome was “inactive”. In the case of `CCCCCCCCOC(=O)/C=C/c1c(C)[nH]c(=O)[nH]c1=O`, the outcome is reported as “inactive”. In the case of `COC(=O)c1ccc(COc2ccccc2/C=C/C(=O)c2ccc(OCC(=O)O)cc2)cc1`, the outcome is reported as “inactive”. In the case of `CC(C)Oc1ccc(C(=O)Nc2nnc(SCC(=O)N3CCOCC3)s2)cc1`, the outcome is reported as “inactive”. With `COC(=O)CCNc1ccc2c(c1)OCCO2` the outcome was “inactive”. In the case of `COc1ccc2[nH]c3c(=O)n(CCCCC(=O)N4CCC(C(N)=O)CC4)c(=S)[nH]c3c2c1`, the outcome is reported as “inactive”. For `Cc1c(/C(O)=C2/C(=O)C(=O)N(CCN3CCOCC3)C2c2ccccn2)cnn1-c1ccccc1` (centres undefined), the outcome was “inactive”. For `O=[N+]([O-])c1cc(/C=N\O)ccc1Oc1ccc(F)cc1`, the outcome was “inactive”. For `O=[N+]([O-])c1ccc(/C=N/Nc2cc(Cl)nc(-c3ccccc3)n2)cc1`, the outcome was “inactive”. With `CCOc1ccc(Nc2ncnc3ccc([N+](=O)[O-])cc23)cc1` the outcome was “inactive”. With `COc1ccc(NC(=O)COC(=O)/C=C/c2ccc(OC)c(S(=O)(=O)N3CCOCC3)c2)cc1` the outcome was “inactive”. In the case of `Cc1nc(N)nc(N)c1/C=C/C(C)(C)c1ccc(Cl)cc1`, the outcome is reported as “inactive”. In the case of `COc1cc2cc(C(=O)N3CCN(c4ccccc4OC)CC3)[nH]c2cc1OC`, the outcome is reported as “inactive”. With `Cc1ccc(C(=O)NCCc2cccs2)cc1` the outcome was “inactive”. For `C=CCN1CCc2cc(O)c(O)cc2C(c2ccccc2)C1` (centres undefined), the outcome was “inactive”. For `CCON1C(=O)C2(CCCCC2)C(=O)C12C=CCCC2` (centres undefined), the outcome was “inactive”. In the case of `Cc1nc(C)n(C(C)CNC(=O)c2ccco2)n1` (centres undefined), the outcome is reported as “inactive”. In the case of `COc1ccc(C(c2sc3nc(C)nn3c2O)N2CCC(C(N)=O)CC2)cc1OC` (centres undefined), the outcome is reported as “inactive”. For `Cc1cc(C(=O)COc2cccnc2[N+](=O)[O-])c(C)n1-c1ccccc1F`, the outcome was “inactive”. In the case of `O=C(NCCc1cn2ccccc2n1)C1CCCCC1`, the outcome is reported as “inactive”. With `COc1ccc(-c2cc3nc(-c4ccccc4)cc(N4CCCC(O)C4)n3n2)cc1` (centres undefined) the outcome was “inactive”. With `O=C(CCc1ccccc1Cl)N1CCN(S(=O)(=O)c2ccccc2)CC1` the outcome was “inactive”. For `CC[C@]1(C(=O)OC)[C@H]2C(=O)N(Cc3ccccc3)C(=O)[C@H]2[C@H]2CN=C(SCc3ccc(Cl)cc3)N21`, the outcome was “inactive”. With `CCn1nc(C(=O)Nc2nc(-c3ccccn3)cs2)c2ccccc2c1=O` the outcome was “inactive”. With `Cc1ccc2oc(C(=O)Nc3ccc(S(=O)(=O)Nc4onc(C)c4C)cc3)c(C)c2c1` the outcome was “inactive”. With `CCc1sc(C(=O)Nc2ncccc2O)cc1C` the outcome was “inactive”. For `CCC(C)(C)NC(=O)C(c1ccc(F)cc1)N(CCOC)C(=O)CCC(=O)Nc1nccs1` (centres undefined), the outcome was “inactive”. With `CCOC(=O)c1c(NC(=O)C2C3CCC(O3)C2C(=O)O)sc(C)c1-c1ccc(F)cc1` (centres undefined) the outcome was “inactive”. For `CC1CCc2nc(N)c(C#N)c(-c3cccnc3)c2C1` (centres undefined), the outcome was “inactive”. For `CCSC1=C(C#N)C(c2ccc(C)o2)CC(=O)N1` (centres undefined), the outcome was “inactive”. With `Cc1cc(=O)[nH]c(=S)[nH]1` the outcome was “inactive”. For `COc1ccc(S(=O)(=O)N2CCN(C(=S)NCC3CCCO3)CC2)cc1OC` (centres undefined), the outcome was “inactive”. In the case of `CCOc1ccc(N/C=C/C(=O)c2ccccc2)cc1`, the outcome is reported as “inactive”. For `Cc1c(NC(=O)c2cccc(NC(=O)COc3ccccc3C#N)c2)c(=O)n(-c2ccccc2)n1C`, the outcome was “inactive”. With `Cn1cc(S(=O)(=O)N2CCN(C(=O)c3ccco3)CC2)c(=O)n(C)c1=O` the outcome was “inactive”. With `CSc1oc(-c2ccc(F)cc2)nc1S(=O)(=O)c1ccc(F)cc1` the outcome was “inactive”. For `C=CCN1CCN(C(CC(C)C)c2nnnn2CCOC)CC1` (centres undefined), the outcome was “inactive”.
